Measured values from PubChem BioAssay AID504332 (National Center for Advancing Translational Sciences (NCATS), 2011).
The whole screen tested about 350,000 compounds, of which about 31,000 (8.9%) were called active. Where a call stands in place of a potency, no number is given. Not shown: some 15% with an inconclusive outcome. Many of the other results were omitted from the sample, so actives are more common in it than they were. Unmarked numbers belong to inactive results. Calls follow the shape of the dose curve; as a rule, active = well fitted inhibition curve with a large enough effect; inconclusive = small, poorly fitted or top-dose-only effect; inactive = no such curve, though single readings can be large or run the other way.

Each compound was assayed against Histone-lysine N-methyltransferase EHMT2 (Homo sapiens) (UniProt Q96KQ7) (assay: qHTS Assay for Inhibitors of Histone Lysine Methyltransferase G9a). Details: G9a H3K9 monomethylation, AlphaScreen, 2 h; series mostly up to 59 µM.
How it was run: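 Enzyme 20 nM + cpd, 15 min RT; add b-H3K9 pep 500 nM / SAM 20 uM; 2 h RT; anti-H3K9me1 Ab 0.5 ug/mL + SA donor / anti-rabbit acceptor beads 20 ug/mL each, 10 min; AlphaScreen read.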
Also: nearly all actives have a fitted effect of over 75% in size.
Potency is read from the fitted curve at half-maximal effect.

Histone-lysine N-methyltransferase EHMT2 (Homo sapiens), sequence (Q96KQ7 913-1193 limits assumed): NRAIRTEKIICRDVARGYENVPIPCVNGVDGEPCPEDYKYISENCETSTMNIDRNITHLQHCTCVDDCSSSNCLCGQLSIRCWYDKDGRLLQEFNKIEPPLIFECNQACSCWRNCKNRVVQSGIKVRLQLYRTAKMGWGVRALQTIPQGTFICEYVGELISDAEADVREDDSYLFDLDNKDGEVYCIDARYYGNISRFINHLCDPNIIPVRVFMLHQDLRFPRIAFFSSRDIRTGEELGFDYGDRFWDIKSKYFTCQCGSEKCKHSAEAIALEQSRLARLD

Structure (SMILES)	Potency	activity, negative = inhibition
CCc1ccccc1NS(=O)(=O)c1ccc2nc(-c3ccccc3)[nH]c2c1	inactive	
CCCCN(C)CCCNC(=O)CN1N=C(c2ccc(OC)cc2)CCC1=O	inactive	
COc1ccccc1NS(=O)(=O)c1ccc(C(=O)N2CCN(c3ccccc3O)CC2)cc1	44.7 µM (active)	
CCOc1ccc(/C=N/Nc2nncc(-c3ccccc3)n2)cc1OC	inactive	
COc1ccc(CNC(=O)COC(=O)CCS(=O)(=O)c2ccc(C)cc2)cc1OC		8.78% [at 102 µM]
Cc1cc(N2CCN(c3cccc(C(F)(F)F)c3)CC2)n2nc(-c3ccccc3)nc2n1	inactive	
COc1ccccc1-n1c(-c2cc(-c3ccco3)[nH]n2)n[nH]c1=S	2.82 µM (active)	
COc1ccccc1CNC(=O)COC(=O)c1sc(C)nc1C		11.2% [at 2.33 µM]
O=C(NCCc1ccccc1)c1ccc2c(c1)N(Cc1ccccc1)C(=O)c1ccccc1S2(=O)=O	inactive	
COc1ccccc1CNC(=O)CSc1nc(=O)n(Cc2ccncc2)c2c1CCC2	inactive	
O=C(CP(=O)(c1ccccc1)c1ccccc1)N1CCOCC1	inactive	
O=C(Nc1nc2c(s1)CCCC2)c1ccccc1F	12.6 µM (active)	
COc1ccccc1/C=C/C(=O)NC(=S)N1CCOCC1	inactive	
Cc1ccc([N+](=O)[O-])c(OCCCNCC(C)O)c1 (centres undefined)	12.6 µM (active)	
COc1ccc(OC)c(NC(=O)Cn2c(=O)n(Cc3ccccc3)c(=O)c3ccccc32)c1	inactive	
COc1ccc(OC)c(NC(=O)CCN2CCC(C)CC2)c1	inactive	
CCOc1ccc2nc(N3CCC(C(=O)Nc4cc(C)ccc4C)CC3)sc2c1	inactive	
CC[C@@]12C(=O)N(c3ccccc3)C(=O)N1[C@H](c1ccc(Br)cc1)[C@@H]1C(=O)N(C(C)(C)C)C(=O)[C@@H]12		53.8% [at 2.33 µM]
CCOC(=O)C1CCCN(S(=O)(=O)c2ccc3c(c2)C(C)(C)C(=O)N3C)C1 (centres undefined)	inactive	
CC(c1nnc(SCC(=O)Nc2sccc2C#N)n1-c1ccc(Cl)cc1)N(C)C (centres undefined)	50.1 µM (active)	
Cc1ccccc1C(=O)NCCN=C1NS(=O)(=O)c2ccccc21	inactive	
O=C(Nc1ccc(N2CCCC2=O)cc1)c1cncc(Br)c1	inactive	
COc1ccc(-c2cn[nH]c2-c2ccc(OC)cc2)cc1	inactive	
O=[N+]([O-])/C=C/c1ccc2c(ccn2Cc2ccccc2)c1	31.6 µM (active)	

Structure (SMILES)	Potency	activity, negative = inhibition
C/C(=N\NC(=O)c1ccccc1F)c1ccccn1	inactive	
O=C(COc1ccc(Cl)cc1)N(Cc1ccco1)Cc1ccco1	inactive	
CCCSc1nc2sc3c(c2c(=O)n1-c1cccc(Br)c1)CC(C)(C)OC3	inactive	
CC(C)c1ccc(NC(=O)C2CCN(c3nc(-c4ccc(C(C)C)cc4)no3)CC2)cc1	inactive	
CCn1c(CNC(=O)C23CC4CC(CC(C4)C2)C3)nnc1SCC(=O)Nc1ccc(OC)cc1	inactive	
CCCCN(C)CCNC(=O)CSCc1ccc(C)cc1	3.55 µM (active)	
Cn1c(=O)[nH]c(=O)c2c1nc(Br)n2CCCCSc1nc2ccccc2o1	inactive	
CCOc1ccc(S(=O)(=O)N(CC(=O)NCCSCc2ccc(C)cc2)c2ccccc2)cc1	inactive	
COc1ccc(C2CC(=O)N(Cc3ccccc3C)c3c2c(C)nn3-c2nc(C)cc(C)n2)c(OC)c1 (centres undefined)	inactive	
Cc1ccnc(NS(=O)(=O)c2ccc(NC(=O)c3oc4ccc(F)cc4c3C)cc2)n1		6.53% [at 0.501 µM]
Cc1cccn2c(=O)c(/C=C3\SC(=S)N(CC(C)C)C3=O)c(NCCCOC(C)C)nc12		17.9% [at 102 µM]
CCC(=O)N1CCc2cc(S(=O)(=O)NC(C(=O)NCCc3ccc(C)cc3)C(C)C)ccc21 (centres undefined)	inactive	
CCC(=O)c1ccc(OCC(=O)OCC(=O)N2CCc3ccccc3C2)cc1		-11.3% [at 2.33 µM]
CCN(CC)S(=O)(=O)c1ccc2c(c1)N(CC(=O)NCc1ccccc1)C(=O)CS2	inactive	
Cc1nn(C)c(Oc2ccccc2)c1[N+](=O)[O-]	inactive	
Cc1ccc(C(=O)N2CCc3cc(CNC(=O)c4ccc(Br)cc4)ccc32)cc1	inactive	
CCc1ccc(S(=O)(=O)NCC(O)COc2ccc(OC)cc2)cc1 (centres undefined)	inactive	
CCc1ccc(NC(=O)c2cnc3c(-c4ccccc4)c(C)nn3c2C)cc1	inactive	
CCCn1c2ccccc2c2cnn(CC(=O)N3CCCC(C(=O)OCC)C3)c(=O)c21 (centres undefined)	inactive	
O=C(c1cccc([N+](=O)[O-])c1)N1CCN(C(=O)c2ccco2)CC1		-8.6% [at 102 µM]
O=C(CC1(O)C(=O)N(CN2CCOCC2)c2ccccc21)c1ccccc1 (centres undefined)	inactive	
Cc1ccc2nc(/C(C#N)=C/c3ccc(-c4ccc(C(=O)OC(C)C)cc4)o3)[nH]c2c1	inactive	
Cc1ccc(-c2nnc(Nc3cccc(Br)c3)c3ccccc23)cc1S(=O)(=O)NCC1CCCO1 (centres undefined)	inactive	
CCOC(=O)c1c(-c2ccccc2)csc1NC(=S)NC(=O)c1ccccc1	inactive	

Structure (SMILES)	Potency	activity, negative = inhibition
CCN1/C(=C\c2ccc3ccccc3[n+]2CC)Sc2cc(C)ccc21	22.4 µM (active)	
O=C1NC(=O)C2C1C(c1ccc([N+](=O)[O-])cc1)=NN2Cc1ccccc1 (centres undefined)	50.1 µM (active)	
Cc1cccc(C2CC(=O)Oc3c2c(=O)n(C)c2ccccc32)c1 (centres undefined)	inactive	
O=C(NCCCO)c1nn(-c2ccc(Cl)cc2)nc1CO	inactive	
COc1ccc(CNC(=O)CCc2c(C)nn(-c3ccc(N4CCCC4)nn3)c2C)cc1	inactive	
Cc1ccc2nc(NC(=O)C3CSC4(C)CCC(=O)N34)sc2c1 (centres undefined)	39.8 µM (active)	
O=C(NCCCO)C(=O)Nc1c2c(nn1-c1ccc(F)cc1)CSC2	11.2 µM (active)	
CC(=O)Nc1ccc(OCC(=O)NCc2ccc(C)cc2)cc1	inactive	
CCN(CC(=O)Nc1cc(Cl)ccc1C)C(=O)CSCc1ccccc1		-2.77% [at 102 µM]
O=C(CN1CCN(c2ccccc2O)CC1)NC(=O)NCc1ccccc1		-1.41% [at 12.7 µM]
Cc1ccc(S(=O)(=O)N/N=C\c2cc3c(cc2[N+](=O)[O-])OCO3)cc1	5.62 µM (active)	
O=C(OCC(=O)c1c[nH]c2ccccc12)c1cccc(O)c1	inactive	
COC(=O)c1cccc(-n2[nH]nnc2=S)c1	8.91 µM (active)	
COc1ccc(-c2nc3sc(CCNS(=O)(=O)c4ccc(F)c(C)c4)c(C)n3n2)cc1	inactive	
O=C(c1cc2ccccc2o1)N1CCN(S(=O)(=O)c2ccc(Cl)s2)CC1		0.973% [at 2.33 µM]
CCN1CCN(C(=O)CSc2ccc(C)cc2)CC1	inactive	
N=C1/C(=C/c2cccn2-c2cccc([N+](=O)[O-])c2)C(=O)N=C2SC=CN12		29.7% [at 102 µM]
CC(C)(C)c1nc(NCC2CCCO2)c2nnn(Cc3ccccc3)c2n1 (centres undefined)	inactive	
COc1ccc(CNC(=O)c2ccc(NC(=O)N3CC4CCCN4c4ccccc43)cc2)cc1 (centres undefined)	7.08 µM (active)	
CC(=O)NN1C(=O)c2ccccc2NC1c1ccccc1 (centres undefined)	inactive	
COc1ccc(-c2nc(CS(=O)(=O)CC(=O)NCc3cccc(Br)c3)c(C)o2)cc1	44.7 µM (active)	
CCCCC(=O)Nc1ccc2c(c1)OCCO2	inactive	
CC(C)(C)C(=O)N1CCC[C@@]1(CO)C(=O)O	14.1 µM (active)	
COc1ccc(N2C(=O)CC(N3CCC(C(N)=O)CC3)C2=O)cc1 (centres undefined)	14.1 µM (active)	

Structure (SMILES)	Potency	activity, negative = inhibition
CCOc1cc(/C=C2\C(=N)N3N=C(C)SC3=NC2=O)ccc1OCCOc1ccccc1	inactive	
O=C(CN1CCC(O)(c2ccccc2)CC1)Nc1ccc2c(c1)OCCO2		-2.46% [at 102 µM]
Cc1ccc(C(C(=O)NCc2ccco2)N(CC2CCCO2)C(=O)Cn2nnc3ccccc32)cc1 (centres undefined)	inactive	
COC(=O)c1cc(S(=O)(=O)NCC2CCN(Cc3ccc(Cl)cc3)CC2)cn1C	inactive	
C=CCOc1ccc(/C=N/NC(=O)C(C)Sc2ccccn2)cc1OCC (centres undefined)	inactive	
COC(=O)c1ccc(/C=N/OCC(=O)Nc2cc(F)ccc2F)cc1	inactive	
COc1ccc2cc(-c3nc(Cl)c4c5c(sc4n3)CC(C)CC5)c(=O)oc2c1 (centres undefined)	inactive	
O=C(NC(Cc1ccccc1)C(=O)N1CCCC(C(F)(F)F)C1)c1ccccc1 (centres undefined)	inactive	
CCN(CC)S(=O)(=O)c1ccc2[nH]c(=O)cc(C(=O)N(C)C3CCS(=O)(=O)C3)c2c1 (centres undefined)	inactive	
CC(=O)NC(Cc1ccccc1)C(=O)NC1CCN(c2ncccc2[N+](=O)[O-])CC1 (centres undefined)	inactive	
Cc1cc(=O)[nH]c(SCC(N)=O)c1C#N		9.52% [at 2.33 µM]
COc1cccc(CNC(=O)CSc2c3c(nc4cc(Cl)ccc24)CCCC3)c1	inactive	
COc1ccc2cc(C(=O)O)n(CC(=O)c3ccccc3)c2c1	inactive	
CCC(=O)N1CCc2cc(Br)cc(S(=O)(=O)CCC(=O)N3CCN(c4ccc(F)cc4)CC3)c21	inactive	
O=C(N[C@@H](Cc1ccccc1)C(=O)OCc1ccccc1)c1nc[nH]c1C(=O)NC1CCNCC1		-7.95% [at 2.33 µM]
Cc1ccc2nc(COc3cccc(NC(=O)c4ccccc4Cl)c3)cc(=O)n2c1	inactive	
CCc1sc(C(=O)N2CCN(CC(=O)Nc3cccc(F)c3)CC2)cc1C	inactive	
Cc1ccc(NC(=O)Nc2cc(-c3ccccc3)nn2C)cc1Cl	inactive	
Cc1cc2c(cc1C)N(C(=O)CN1C(=O)c3ccccc3C1=O)C(C)(C)c1ssc(=S)c1-2	28.2 µM (active)	
O=C(Nc1nc(-c2ccc(-c3ccccc3)cc2)cs1)c1cnccn1	inactive	
CCc1nnc(NC(=O)c2cc(S(=O)(=O)N3CCCCC3)ccc2C)s1	inactive	
CCOc1ccc(CCNC(=O)CN2C(=O)NC3(CCc4ccccc43)C2=O)cc1OCC (centres undefined)	inactive	
